A number with no mark means an inactive call. Results filed as inconclusive are left out. Active and inactive are the calls of the source. Unless noted, calls follow the shape of the dose curve; as a rule, active = well fitted curve in the direction sought with a large enough effect in the repeat runs; inconclusive = weak or mixed curves; inactive = no such curve, though single readings can be large; an effect the other way counts as inactive or inconclusive.

Test [1] can be described thus: qHTS assay for small molecule agonists of the p53 signaling pathway (AID 651631; calls by dose curve; also: nearly all actives have a fitted effect of over 15% in size). The procedure, abridged: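 Beta-lactamase reporter activity under p53 response elements was quantified in HCT-116 cells by FRET fluorescence, following 16 h incubation with test compounds at 37 °C and 2 h substrate development at room temperature.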
(In general: qHTS replaces the single test concentration by a dilution series.)

The nature of test [2]: qHTS assay for small molecules that induce genotoxicity in human embryonic kidney cells expressing luciferase-tagged ATAD5 (AID 651632). Also: nearly all actives have a fitted effect of over 15% in size. In a few lines: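 Luminescence read-out: after 16 hr compound exposure at 37C, ATAD5-luciferase HEK293T cells received Amplite, 30 min RT, then CCD imaging. A rise in signal marks genotoxic stress.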
Test [3] can be described thus: qHTS assay for small molecule agonists of the p53 signaling pathway - cell viability (AID 651633; calls by dose curve;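 also: p53RE-bla HCT reporter cells with a stable beta-lactamase p53 reporter; series mostly up to about 83 µM; nearly all actives have a fitted effect of over 30% in size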). The procedure, abridged: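 p53RE-bla cells, seeded at 4,000 per well and rested 5 h at 37 C/5% CO2, received compounds in DMSO for 16 h at 37 C. CellTiter-Glo was then added, and luminescence was read after 30 min at room temperature to gauge cytotoxicity.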
The nature of test [4]: qHTS assay for small molecules that induce genotoxicity in human embryonic kidney cells expressing luciferase-tagged ATAD5 - cell viability (AID 651634; calls by dose curve; also: nearly all actives have a fitted effect of over 25% in size). In a few lines: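 HEK293T ATAD5-luc cells, 2,000/well; compound 15.5 hr, 37C/5% CO2; CellTiter-Fluor 30 min, 37C; fluorescence read.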
A short description of test [5]: qHTS assay to test for compound auto fluorescence at 590 nm (red) in HepG2 cells (AID 720674). The procedure, abridged:
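Intrinsic compound fluorescence in the red window (Ex/Em 540/590 nm) is measured in attached HepG2 cells exposed for 1 hr, DMSO vehicle as baseline, benchmarked to Rose Bengal sodium.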

Test [6] in a line: qHTS assay to test for compound auto fluorescence at 460 nm (blue) in HEK293 cells (AID 720678). The procedure, abridged: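 HEK293, 2,000 cells/well, 10% dialyzed FBS; attach 4-5 hr 37C; pin compound or DMSO; o/n 37C/5% CO2; fluorescence 405/460 nm; triamterene-equivalent units.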
Test [7] is described as follows: qHTS assay to test for compound auto fluorescence at 590 nm (red) in HEK293 cells (AID 720679). The procedure, abridged:
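Intensity at 540nm excitation and 590nm emission is reported as Rose Bengal sodium-equivalent autofluorescence. Measurements followed overnight exposure (37C, 5% CO2) of HEK293 cells, 2,000 per well, to 23 nL compound.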

Test [8] in a line: qHTS assay to test for compound auto fluorescence at 535 nm (green) in HEK293 cells (AID 720680).
Test [9] can be described thus: qHTS assay to test for compound auto fluorescence at 460 nm (blue) in HEK293 cell free culture (AID 720681). In a few lines: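 Test compounds were pinned into cell-free culture medium (DMEM with 10% FBS) and fluorescence was read directly at Ex/Em 405/460 nm. Signals were expressed as fluorescence equivalents of triamterene, with DMSO vehicle as control.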
The nature of test [10]: qHTS assay to test for compound auto fluorescence at 535 nm (green) in HEK293 cell free culture (AID 720682). The procedure, abridged:
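Each library compound, or DMSO control, is added by pintool to medium alone, comprising DMEM and 10% FBS. Emission at 535 nm following 485 nm excitation is quantified against fluorescein.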

The nature of test [11]: qHTS assay to test for compound auto fluorescence at 590 nm (red) in HEK293 cell free culture (AID 720683). The procedure, abridged:
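Tox21 10K library compounds were pinned into cell-free DMEM with 10% FBS and fluorescence was read at excitation 540 nm. Activity is expressed as Rose Bengal sodium equivalency.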

Test [12] can be described thus: qHTS assay to test for compound auto fluorescence at 590 nm (red) in HepG2 cell free culture (AID 720684). The procedure, abridged: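 Readout: intrinsic compound fluorescence at 590 nm emission after 540 nm excitation, scaled to Rose Bengal sodium. Matrix was cell-free MEM with 10% FBS; DMSO vehicle wells served as control.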
The nature of test [13]: qHTS assay to test for compound auto fluorescence at 460 nm (blue) in HepG2 cell free culture (AID 720685). The procedure, abridged: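 Cell-free plates of MEM plus 10% FBS received 23 nL compound or DMSO vehicle; blue-channel (405/460 nm) intensity scored against triamterene as reference fluorophore.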
The nature of test [14]: qHTS assay to test for compound auto fluorescence at 535 nm (green) in HepG2 cell free culture (AID 720686).
The nature of test [15]: qHTS assay to test for compound auto fluorescence at 460 nm (blue) in HepG2 cells (AID 720687). The procedure, abridged: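 Cells (2,000/well in MEM with 10% FBS) attached overnight at 37 C, then were exposed to compound or DMSO for 1 hr at 37 C, 5% CO2. Fluorescence read at Ex/Em 405/460 nm, expressed as triamterene-equivalent signal.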
For test [16], the target named is Glucocorticoid receptor (Homo sapiens) (UniProt P04150). Put plainly: qHTS assay to identify small molecule agonists of the glucocorticoid receptor (GR) signaling pathway (AID 720691; active = well fitted activation curve with a large enough effect in the signal ratio in the repeat runs, not every such curve was filed as active; the % refers to the signal ratio; also: potency is read from the fitted curve at half-maximal effect). The procedure, abridged: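 HeLa GR-bla reporter line; cells pre-incubated 4 h, compound in DMSO 18 h at 37 C; LiveBLAzer B/G FRET substrate 2 h RT; fluorescence intensity read-out.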
Sequence of Glucocorticoid receptor (Homo sapiens) (P04150 whole entry, looked up): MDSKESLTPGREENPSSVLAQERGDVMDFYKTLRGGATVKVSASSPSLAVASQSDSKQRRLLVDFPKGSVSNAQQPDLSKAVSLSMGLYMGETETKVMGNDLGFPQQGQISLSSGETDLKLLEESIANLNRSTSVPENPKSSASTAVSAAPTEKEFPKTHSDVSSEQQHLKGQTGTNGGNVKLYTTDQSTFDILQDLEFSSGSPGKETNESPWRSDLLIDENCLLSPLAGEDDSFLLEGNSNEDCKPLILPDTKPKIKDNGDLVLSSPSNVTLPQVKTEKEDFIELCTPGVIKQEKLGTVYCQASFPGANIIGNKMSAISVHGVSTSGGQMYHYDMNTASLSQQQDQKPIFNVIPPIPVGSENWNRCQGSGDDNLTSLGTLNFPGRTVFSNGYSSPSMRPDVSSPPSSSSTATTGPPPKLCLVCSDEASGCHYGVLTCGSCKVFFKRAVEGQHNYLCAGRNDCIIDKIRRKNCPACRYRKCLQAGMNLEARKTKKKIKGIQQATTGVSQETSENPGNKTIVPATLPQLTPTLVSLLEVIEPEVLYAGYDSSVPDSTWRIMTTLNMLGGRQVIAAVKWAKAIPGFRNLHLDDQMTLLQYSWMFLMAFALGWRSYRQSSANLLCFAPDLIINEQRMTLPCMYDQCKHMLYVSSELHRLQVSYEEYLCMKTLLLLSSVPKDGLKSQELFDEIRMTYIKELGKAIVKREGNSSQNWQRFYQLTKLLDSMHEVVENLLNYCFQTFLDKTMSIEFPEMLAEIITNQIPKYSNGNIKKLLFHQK

Test [17] has the same target. Put plainly: qHTS assay to identify small molecule antagonists of the glucocorticoid receptor (GR) signaling pathway (AID 720692; active = well fitted inhibition curve with a large enough effect in the signal ratio in the repeat runs, not every such curve was filed as active; the % refers to the signal ratio). The procedure, abridged:
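Read-out: beta-lactamase FRET substrate fluorescence, 2 h at room temperature, in HeLa cells stably carrying a GRE-driven bla reporter. Compounds were co-incubated with 5 nM dexamethasone agonist (final) for 18 h at 37 C.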

A short description of test [18]: qHTS assay for small molecule disruptors of the mitochondrial membrane potential - cell viability (AID 720634; calls by dose curve;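 also: human HepG2 liver cancer cells; series mostly up to about 83 µM; nearly all actives have a fitted effect of over 20% in size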). In a few lines:
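Luminescence from CellTiter-Glo (ATP content) gave viability in HepG2 cells, read in the same wells as the MMP dye assay after 1 hr compound exposure at 37 C.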

The nature of test [19]: qHTS assay for small molecule disruptors of the mitochondrial membrane potential (AID 720635). The procedure, abridged:
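HepG2 cells (2,000/well) attached overnight at 37C, then took compound for 1 hr at 37C, 5% CO2. Mito-MPS dye was added for 30 min; fluorescence was read at 490/535 nm (monomers) and 540/590 nm (aggregates).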

Test [20] can be described thus: qHTS assay to test for compound auto fluorescence at 535 nm (green) in HepG2 cells (AID 720675).
% is scaled to controls: 0 for no effect and ±100 for the full control effect.

With `N[C@@H](Cc1cc(I)c(O)c(I)c1)C(=O)O`, the Potency result in [1], in test [2], in [3], in [4], in test [6] and in [9] was “inactive” throughout. Moreover, the Potency result in test [13], in [15], in test [16] and in [17] was “inactive” in each case. Also, the molecule was called inactive in [5], in [7], in test [8], in test [10], in test [11] and in test [12]. Further, the outcome in [14] was inactive.

For `CC(C)(C)S`, the Potency result in test [1], in test [2], in test [3], in test [19], in [6] and in [9] was “inactive” throughout. Moreover, the Potency result in test [13], in [15] and in [16] was “inactive” each time. For the same molecule, the result in test [18], in test [5], in [20], in [7], in test [8] and in test [10] was inactive. The molecule was called inactive in test [11], in test [12] and in [14].

For `CCN(CC)C(=O)N1CCN(C)CC1`, the Potency entry in test [1], in test [2], in test [3] and in test [19] was “inactive” throughout. Moreover, the call in test [18] was inactive. Besides, in [5], the fluorescence, relative to Rose Bengal was 0.12% [at 18.6 µM]. Besides, the fluorescence, % of fluorescein control is -0.0715% [at 18.6 µM] in test [20] and -0.0623% [at 18.6 µM] in test [14]. Also, the fluorescence, % of triamterene in test [6] was -0.217% [at 18.6 µM]. For the same molecule, the fluorescence, % of fluorescent control is 0.0039% [at 18.6 µM] in test [7]; 0.0671% [at 18.6 µM] in test [9]; 0.461% [at 18.6 µM] in test [11]; -0.0488% [at 18.6 µM] in test [13]; 0.0195% [at 18.6 µM] in [15]. The fluorescence, % of fluorescein in [8] was -0.0466% [at 18.6 µM]. Moreover, the activity change in [10] was -0.0353% [at 18.6 µM]. Also, the fluorescence, % of Rose Bengal in [12] was 0.0189% [at 18.6 µM]. Further, the Potency in test [16] is 10.2 µM (active).

For `Cc1ccc(N(CCO)CCO)cc1`, the Potency entry in test [1], in [2], in test [3], in [6], in test [13] and in [15] was “inactive” each time. For the same molecule, the Potency entry in test [16] and in [17] was “inactive” each time. The outcome in test [18], in test [5], in [20], in test [7], in test [8] and in test [10] was inactive. The call in [11] and in [14] was inactive.

Regarding `CCN(CC)CCOC(=O)C(c1ccccc1)c1ccccc1`, the Potency entry in test [1], in [2], in [3], in test [6], in test [9] and in test [13] was “inactive” each time. Moreover, the Potency entry in test [15], in test [16] and in [17] was “inactive” in each case. Besides, the result in test [18], in test [5], in test [20], in test [7], in test [8] and in test [10] was inactive. Besides, the outcome in test [11], in test [12] and in test [14] was inactive.

On to `CC(=O)OCC(C)C`, for which the Potency entry in test [1], in test [2], in test [4], in test [19], in test [6] and in test [9] was “inactive” in each case. The Potency entry in [13], in [15] and in test [17] was “inactive” each time. The molecule was called inactive in test [18], in test [5], in test [20], in test [7], in test [8] and in [10]. The result in test [11] and in test [14] was inactive.

Consider `O=C(O)CCC(=O)c1ccc(-c2ccccc2)cc1`, for which the Potency result in [1], in test [2], in test [3], in test [16] and in test [17] was “inactive” throughout. The fluorescence, relative to Rose Bengal in test [5] was 0.795% [at 18.6 µM]. For the same molecule, the fluorescence, % of triamterene in test [6] was -0.239% [at 18.6 µM]. For the same molecule, the fluorescence, % of fluorescent control was -0.0888% [at 18.6 µM] in test [7], 0.387% [at 18.6 µM] in test [11], -0.0525% [at 18.6 µM] in test [13] and -0.0799% [at 18.6 µM] in [15]. Besides, the fluorescence, % of fluorescein in [8] is -0.008% [at 18.6 µM]. In addition, the activity change in [10] was 0.0155% [at 18.6 µM]. In [12], the fluorescence, % of Rose Bengal was -0.0571% [at 18.6 µM]. In [14], the fluorescence, % of fluorescein control was -0.127% [at 18.6 µM].

Source of the values: PubChem BioAssay (Tox21).
